Bioassay records as filed in PubChem BioAssay.
An excerpt weighted towards active compounds, which were near 12% of everything screened.
CHOP inhibitor – CHOP inhibition in unfolded protein response | inhibition, % at 10 µM | AID 2732 | hit rate 3.8% among 220,000 | CHO-K1 CHOP-promoter luciferase, tunicamycin-induced, 15-18 h;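 active = compounds that reduced the stress-induced luciferase reporter signal by more than about 70% of percent inhibition, limit read from the data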;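 also: 0% = tunicamycin plus vehicle and 100% = wells without tunicamycin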
Lmaj promast – Leishmania major promastigote growth inhibition | Leishmania major promastigotes, resazurin fluorescence viability | inhibition, % at 10 µM | hit rate 9% among 200,000 | AID 1063; in the data active = inhibition above about 50%;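 also: promastigotes grown with compound for 44 hours at 28 °C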
Arbovirus anti – blocks arbovirus infection | arbovirus infection cell-based antiviral screen | inhibition, % at 10 µM | hit rate 0.37% among 200,000 | AID 1251; in the data active = inhibition above about 30%
WT yeast gro inh – growth inhibition of WT yeast, mitochondrial fusion screen; mitochondrial fusion phenotypic screen, WT strain; inhibition, % at 10 µM; hit rate 2.1% among 190,000; AID 1362; in the data active = inhibition above about 58%; tested in S. cerevisiae
The depositor's hits bear a star; · = no result given.

SMILES	CHOP inhibitor	Lmaj promast	Arbovirus anti	WT yeast gro inh
O=C(NNC(=O)c1ccccc1Cl)c1cc2cc(OC(F)(F)F)ccc2[nH]1	5	·	·	·
COc1ccc(-n2cc(-c3ccccc3)c3c(N4CC(C)OC(C)C4)ncnc32)cc1 (centres undefined)	73*	45	-28	68*
Nc1nonc1C(=O)NCCNS(=O)(=O)c1ccc(Br)cc1	17	-6	5	6
CN(C)CCCN1CC(C(=O)O)CC1=O (centres undefined)	76*	-7	-5	-6
CCCCn1c2c(c(=N)c3c1CCC3)CCC2	·	100*	9	23
Cc1ccccc1-c1nc(SCc2cccnc2)c2c(=O)n(C)c(=O)n(C)c2n1	-28	37	6	15
COc1cc2c(cc1OC)C(c1ccc(Cl)cc1)=NCC2	13	·	·	·
Cc1cc(=O)oc(C)c1C(=O)OCC(=O)c1ccc(Cl)cc1	16	2	9	1
O=C(O)C1C2C=CC(C2)C1C(=O)NCc1ccc(Cl)c(Cl)c1 (centres undefined)	28	53*	-1	2
COc1ccc(CCNS(=O)(=O)c2ccc(OC)cc2)cc1	6	-4	6	74*
Cc1noc(C)c1S(=O)(=O)N1CCC(C(=O)NC2CCN(Cc3ccccc3)CC2)CC1	-18	89*	2	-2
Cc1ccc(-c2csc3ncnc(-n4nnc5ccccc54)c23)cc1	37	4	8	21
CCc1cccc(NC(=O)C2CCN(S(=O)(=O)c3c(C)noc3C)CC2)c1	29	64*	11	-6
Cc1ccc(-n2cc(CNCCCn3ccnc3C)c(-c3ccc(F)cc3)n2)cc1	-23	100*	-25	43
C1=CC2CC1CC2CN1CCN(Cc2ccccc2)CC1 (centres undefined)	22	95*	-4	-15
O=C(O)c1ccc2c(c1)C(=O)N(c1cc(C(=O)O)ccc1Br)C2=O	38	-10	2	9
O=C(CSc1nnc(-c2ccccc2)o1)NC1CCS(=O)(=O)C1 (centres undefined)	-4	-1	-5	-4
O=C(NCCCN1CCOCC1)c1cc2ccccc2oc1=O	-32	23	5	-9
CC1COC(C)(CC(=O)NN2C(=O)c3ccccc3C2=O)O1 (centres undefined)	15	-6	4	-9
COc1cc(NC(=O)Nc2ccc(Cl)c(Cl)c2)c(C(=O)O)cc1OC	-7	·	·	·
CCOC(=O)c1ccc(NC(=O)C2(c3ccccc3)CCOCC2)cc1	-8	23	-6	13
CCOc1ccc(NC(=O)c2nn(-c3ccc(OC)cc3OC)c(=O)c3ccccc23)cc1	34	0	-1	2
COc1ccc(N=C2S/C(=C\c3ccc(OCC(=O)O)cc3)C(=O)N2CCc2c[nH]c3ccccc23)cc1	-9	-4	46*	-13
CC1(C)CC2CC(C)(CN2Cc2c(O)ccc3ccccc23)C1 (centres undefined)	51	7	14	5
O=C(CCSc1ccccc1)OCn1nnc2ccccc2c1=O	5	-3	1	-5
SMILES	CHOP inhibitor	Lmaj promast	Arbovirus anti	WT yeast gro inh
CCc1ccc(CN(C)C(=O)CCc2nc3ccccc3n(-c3ccc(OC)cc3)c2=O)cc1	29	49	20	58*
CCN1C(=O)/C(=C\c2ccc(-c3ccc([N+](=O)[O-])cc3OC)o2)SC1=Nc1cccc(C(=O)O)c1	1	-3	3	15
CC(C)(C)/C(O)=C/c1nc2ccccc2oc1=O	20	31	-13	39
Cc1ccccc1-c1cccc([C@@H]2C[C@H]3CN(Cc4cccnc4)C(=O)[C@]34CCCN24)c1	12	63*	-6	26
N#CCSc1nnc(Nc2ccccc2)s1	6	65*	-1	-27
COc1ccccc1CNC(=O)COC(=O)/C=C/c1cccs1	-4	51*	2	-46
CN(C)c1nc(N/N=C/c2ccccc2O)nc(Nc2ccc(F)cc2)n1	2	84*	-26	34
O=S(=O)(Cc1ccccc1)NCC1CCCN(Cc2ccc(F)c(F)c2)C1 (centres undefined)	20	90*	1	-6
Cc1cc(OCC(=O)NCCCN2CCOCC2)cc(C)c1Cl	·	71*	·	·
Cc1nn(CC(=O)Nc2ccc(C(C)C)cc2)c(C)c1[N+](=O)[O-]	0	9	5	7
CCN(CC)CCCNc1nc2cc(OC)c(OC)cc2c2nc(-c3cccnc3)nn12	2	101*	-13	-2
CC(C)CCNCC1OCc2ccccc2CO1	-4	-3	-5	1
O=[N+]([O-])c1ccc(Nc2nc(N/N=C/c3cccc(F)c3)nc(N3CCCC3)n2)cc1	16	36	0	26
Cc1cc(C)n(-c2cc(N3CCN(S(=O)(=O)c4ccc5ccccc5c4)CC3)ccc2[N+](=O)[O-])n1	51	59*	2	-4
CCOC(=O)C1(CCOc2ccccc2)CCN(Cc2cccn2-c2cccnc2)CC1	10	35	4	8
CC(=O)Nc1ccc(N=Nc2c(C)[nH]n(C(N)=S)c2=O)cc1	-24	10	19	3
N#C/C(=N\Nc1ccccc1)C(=N)N1CCCCC1	-16	90*	2	4
Cc1ccc2[nH]c(=O)c(CNS(=O)(=O)c3ccccc3)c(-c3ccccc3)c2c1	87*	45	-5	-17
O=C(Nc1ccc(S(=O)(=O)Nc2ncccn2)cc1)C1=NN(c2ccccc2)C(=O)CC1	-6	·	·	·
NC(=O)CN1CCCN(S(=O)(=O)c2ccc(Br)cc2)CC1	2	11	-2	2
CSc1cccc(NC(=S)N2CCCN(Cc3ccc(F)cc3)C2)c1	8	86*	-22	8
O=[N+]([O-])c1ccc(N2CCN(Cc3ccccc3)CC2)c(S(=O)(=O)N2CCOCC2)c1	28	93*	8	-23
Fc1cccc(F)c1CSc1nc2ccccc2[nH]1	-30	100*	5	0
CCN1C(=O)/C(=C\c2ccncc2)SC1=Nc1ccc(C)c(C)c1	-16	52*	28	32
CCCNCc1cc(OC)c(OCC(=O)NCCc2ccccc2)cc1Br	-7	55*	-7	-12
SMILES	CHOP inhibitor	Lmaj promast	Arbovirus anti	WT yeast gro inh
CC(C)(C)c1ccc(C(=O)N2CCCCCC2=O)cc1	89*	6	-4	-14
O=S(=O)(c1ccc(Cl)cc1)N1CCC(O)(CN2CCN(Cc3ccccc3)CC2)CC1	24	100*	-20	5
O=C(N/N=C/c1ccccn1)c1cc(-c2ccc(Br)cc2)nc2ccccc12	53	·	·	·
COC(=O)c1ccc(-c2noc(CN(Cc3ccncc3)CC3CCCO3)n2)cc1 (centres undefined)	5	71*	13	2
Cc1ccc(Nc2nnc(SCC(=O)Nc3ncc(S(=O)(=O)c4ccc([N+](=O)[O-])cc4)s3)s2)cc1	-20	55*	-24	-10
Cc1cc(C)c2oc(C(=O)Nc3ccc(S(=O)(=O)N4CCCC(C)C4)cc3)cc(=O)c2c1 (centres undefined)	43	19	-13	9
Cc1ccc(NC(=O)c2c3c(nc4ccccc24)CCC3)cc1S(=O)(=O)N(C)C	42	3	7	-14
O=C(CSc1nnc(COc2ccccc2)o1)N1CCOCC1	13	-6	-9	17
